CDC25B-CDK2 inh – human CDC25B-CDK2/CyclinA binding inhibition; z-score (no concentration beside the values); AID 1259370; 0.72% of 94,000 active; HTRF CDC25B-CDK2/CyclinA binding, anti-His/anti-Flag; stronger effect = higher value; in the data active = z-score above about 3.2
TAR Tat displ – HIV-1 TAR-Tat binding disruption; HIV-1 TAR RNA, Tat peptide displacement FRET; stronger effect = higher value; z-score (test concentration not listed); 0.6% of 100,000 active; AID 1259389; active = z-score of 3 or more in at least 2 runs
Numbers without * were called inactive. Sampled rows, rich in hits. Any-hit rate of the full collection: about 0.93%.

How did CCC1(C(=O)c2ccc(Cl)cc2)C2c3cc(Br)ccc3OC(=O)C21C(=O)OC (stereo not given) do in these assays?
CDC25B-CDK2 inh: 1.8; TAR Tat displ: 0.26

Results for CCN(CC)C(=O)c1ccc(N2C(=O)C(C)(C)CS2(=O)=O)cc1 ?
CDC25B-CDK2 inh: -0.6; TAR Tat displ: 0.66

How did CCN1CCN(c2nc3ncccc3o2)CC1 do in these assays?
CDC25B-CDK2 inh: 1.4; TAR Tat displ: 1.1

What do the screens show for `CCCCn1c(C)c(C(=O)OCC)c2cc(OCCN(C)C)ccc21`?
CDC25B-CDK2 inh: -1.7

What do the screens show for `Cc1ccc(-n2nc(C)c3c2NC(=O)CSC3c2ccccc2)cc1Cl` (stereo not given)?
CDC25B-CDK2 inh: -0.65; TAR Tat displ: 3.1

How did Cn1nc(-c2ccccc2)nc2c(=O)n(C)c(=O)nc1-2 do in these assays?
CDC25B-CDK2 inh: 5.8*; TAR Tat displ: -4.7

What do the screens show for `Fc1cccc(CNCCc2c[nH]c3ccccc23)c1`?
CDC25B-CDK2 inh: 8*; TAR Tat displ: 0.87

How did CCOc1ccc(C2SCC(=O)Nc3c2c(C)nn3-c2nc(C)cc(C)n2)cc1 (stereo not given) do in these assays?
CDC25B-CDK2 inh: -1.6; TAR Tat displ: -1.2

Results for COc1cc(=O)oc(/C=C/C=C/C=C/C(C)=C/C2(C)OC(C)C(C)(O)C2O)c1C (stereo not given) ?
TAR Tat displ: 0.87

What do the screens show for `c1ccc2cc(CNCCc3c[nH]c4ccccc34)ccc2c1`?
CDC25B-CDK2 inh: -1.4

Results for O=C1C2CCN(CC2)C1Cc1ccco1 (stereo not given) ?
CDC25B-CDK2 inh: 12*

How did Fc1ccccc1CNCCc1c[nH]c2ccccc12 do in these assays?
CDC25B-CDK2 inh: 2.3; TAR Tat displ: 0.3

Results for c1ccc(CNCCc2c[nH]c3ccccc23)cc1 ?
CDC25B-CDK2 inh: 1.3; TAR Tat displ: -0.73

Results for CC(C)=CCCC1=CC(=O)c2c(O)ccc(O)c2C1=O ?
TAR Tat displ: 34*

What do the screens show for `CCO/C(C=C(C#N)C#N)=C/C(=C=N)C#N`?
CDC25B-CDK2 inh: -0.88

How did Cc1nn(-c2nc3ccccc3s2)c2c1C(c1ccc(O)c(O)c1)SCC(=O)N2 (stereo not given) do in these assays?
CDC25B-CDK2 inh: -1.9; TAR Tat displ: 6.5*

How did Fc1ccc(CNCCc2c[nH]c3ccccc23)cc1F do in these assays?
CDC25B-CDK2 inh: 16*; TAR Tat displ: -0.12

How did COc1ccc(NP(=O)(OCC(F)(F)F)OCC(F)(F)F)cc1 do in these assays?
CDC25B-CDK2 inh: -3.1

What do the screens show for `CCOC(=O)N1CCN(C(=O)C2c3ccccc3C(=O)N3CCCCC23)CC1` (stereo not given)?
CDC25B-CDK2 inh: -0.86; TAR Tat displ: 0.49

How did CC(=O)NCCN1C(C)N1CCNC(C)=O (stereo not given) do in these assays?
CDC25B-CDK2 inh: -3.5

How did CCc1ccc(CN2CCN(Cc3cc(Br)ccc3O)CC2)cc1 do in these assays?
CDC25B-CDK2 inh: -0.94; TAR Tat displ: 1.3

What do the screens show for `CC[C@@H](CO)NC(=O)[C@@H]1C=C2c3cccc4[nH]cc(c34)C[C@H]2N(C)C1`?
CDC25B-CDK2 inh: 4.2*; TAR Tat displ: 0.85

How did COc1cc2c(cc1O)C(C)NCC2 (stereo not given) do in these assays?
TAR Tat displ: 0.43

What do the screens show for `COc1cc2c(cc1O)CC1c3c(cc(O)c(OC)c3-2)CCN1C` (stereo not given)?
TAR Tat displ: 7.7*

How did O=C(Nc1ccccc1)Nc1cnns1 do in these assays?
CDC25B-CDK2 inh: 20*; TAR Tat displ: -0.51

Results for COc1cc2c3c(c1O)-c1c(cccc1OC)CC3N(C)CC2 (stereo not given) ?
CDC25B-CDK2 inh: -0.03; TAR Tat displ: -11

How did NCCc1c[nH]c2ccccc12 do in these assays?
CDC25B-CDK2 inh: -0.02; TAR Tat displ: 0.19
